Bioassay records deposited in PubChem by several laboratories.
EP2 antag: inhibitors of human EP2 prostaglandin E2 receptor. P43116. AID 1422. actives 0.52% (n = 260,000). inhibition, % at 25 µM. C6 glioma cells expressing human EP2, cAMP TR-FRET; cells stimulated with saturating PGE2;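 active = percent inhibition above 40 after rounding to a whole number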;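 also: rat C6 glioma host cells with rolipram phosphodiesterase inhibitor present; the protocol text gives 20 µM as final concentration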
S1P4 antag: blocks the human S1P4 receptor | S1P4-expressing cells, antagonist mode, reporter read-out | inhibition, % at 4.98 µM | O95977 | actives 0.26% (n = 220,000); in the data active = inhibition above about 29%;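 also: 0% = wells stimulated with agonist and 100% = vehicle wells without agonist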
Target sequence (O95977 whole entry, looked up): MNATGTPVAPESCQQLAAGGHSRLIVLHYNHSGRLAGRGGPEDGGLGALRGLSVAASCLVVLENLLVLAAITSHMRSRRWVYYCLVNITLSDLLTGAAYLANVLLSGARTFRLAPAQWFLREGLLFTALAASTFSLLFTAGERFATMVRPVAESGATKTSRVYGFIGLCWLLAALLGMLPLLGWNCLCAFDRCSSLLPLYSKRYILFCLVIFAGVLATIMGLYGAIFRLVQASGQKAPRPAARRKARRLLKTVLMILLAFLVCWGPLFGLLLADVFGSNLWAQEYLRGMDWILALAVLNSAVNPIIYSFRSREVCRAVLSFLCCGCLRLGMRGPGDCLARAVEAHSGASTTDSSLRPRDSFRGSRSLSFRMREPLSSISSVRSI
Insulin prom inh: TRM-6 insulin promoter activity inhibition; inhibition, % at 2 µM; actives 0.9% (n = 130,000); TRM-6 cells (human fetal islet line), insulin promoter-eGFP reporter, imaging; reporter expression induced with tamoxifen;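 active = inhibition above the mean plus 3 SD, with well images judged a real hit on visual review, cut at about 60% in these data, passing the limit was not always enough; inconclusive = inhibition over the cutoff but images rejected on review; inactive = inhibition not above the cutoff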
EP2 mod: modulators of human EP2 prostaglandin E2 receptor. P43116. EP2-expressing cells, cAMP HTRF FRET, PGE2 co-stimulation. actives 0.83% (n = 260,000). induction, % at 25 µM. AID 940;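 active = compounds whose cAMP rise, as percent of the full-agonist control response, exceeds 60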;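 also: rat C6 glioma line stably carrying human EP2 under a CMV promoter; the protocol text gives 20 µM as final concentration; 100% = response of wells given 1 µM PGE2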
S1P3 antag-1: S1P3 (human) receptor antagonism. CHO S1P3 NFAT-BLA reporter, FRET fluorescence, antagonist mode. Q99500. inhibition, % at 4.98 µM. actives 0.27% (n = 170,000);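 active = inhibition above the plate cutoff, the mean inhibition of test wells on that plate plus 3 SD, cut at about 28% in these data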;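 also: cells challenged with S1P at its EC80 of 0.8 µM; blue over green emission ratio from cleaved BLA substrate after 4 h stimulation; 0% = S1P-stimulated wells and 100% = unstimulated DMSO-only wells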
S1P4 agonist: agonists of human S1P4 receptor | O95977 | actives 0.35% (n = 220,000) | AID 1509 | activation, % at 4.98 µM | S1P4-expressing cell line, agonist reporter assay; in the data active = activation above about 11%;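 also: 0% = DMSO vehicle and 100% = reference agonist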
S1P3 antag-2: human S1P3 receptor antagonism, confirmation | shares compounds with S1P3 antag-1 | CHO S1P3 NFAT-BLA reporter, FRET, antagonist mode | inhibition, % at 4.98 µM | actives 30% (n = 240);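 active = inhibition above the hit threshold that was computed for the earlier primary screen, cut at about 30% in these data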;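 also: 0% = S1P-stimulated wells and 100% = unstimulated DMSO-only wells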
Starred values were filed as active, the others as inactive; i = inactive; ? = inconclusive; nt = no result given. Compounds with a hit are over-represented: about 2.4% of the library has one in this group of screens.

SMILES	EP2 antag	S1P4 antag	Insulin prom inh	EP2 mod	S1P3 antag-1	S1P4 agonist	S1P3 antag-2
COC(=O)c1ccccc1S(=O)(=O)N(CCCO)Cc1cc2cc3c(cc2[nH]c1=O)OCCO3	8	nt	nt	-5	nt	nt	nt
CCSc1nc2ccccc2n1S(=O)(=O)c1ccccc1	8	7	nt	46	-11	1	nt
O=C(N/N=C/c1ccc(O)cc1)Nc1cccc2nsnc12	5	-14	nt	-26	31*	-1	4
COc1ccc(-n2c(C)nc3sc4c(c3c2=O)CCC4)cc1	8	5	44	28	103*	-1	-9
CN1CCc2c(n(CC(O)CN3CCN(CCO)CC3)c3ccccc23)C1=O (stereo unspecified)	6	-29	-73	35	41*	2	-9
CC1CC(C)(C)Nc2ccc(OC(=O)c3ccco3)cc21 (stereo unspecified)	10	12	-14	7	19	0	nt
C/C(O)=C\c1nc(=O)c2ccccc2n1C1=CCN(Cc2ccccc2)CC1	7	nt	nt	6	nt	nt	nt
CC(C)Oc1ccc2ccccc2c1/C=C\c1nc(O)c([N+](=O)[O-])c(=O)[nH]1	8	nt	nt	-4	nt	nt	nt
Cc1ccc(/C=N/Nc2ccc(C(=O)O)cc2)s1	2	-30	-13	-1	42*	1	-3
CCC(O)C1CCN(C(=O)c2cc(COc3ccc4ncccc4c3)on2)CC1 (stereo unspecified)	23	2	0	-73	33*	-2	8
COC(=O)c1c(NC(=O)c2ccco2)sc2c1CCC2	16	-13	7	33	nt	2	nt
c1ccc(-c2csc3ncnc(NCC4COc5ccccc5O4)c23)cc1 (stereo unspecified)	12	-1	?	25	37*	0	17
COc1ccc(-c2nn(Cc3cccnc3)c(=O)o2)c2ccccc12	nt	nt	nt	-25	nt	nt	nt
O=C(CN1CCC(n2nnc3ccccc32)CC1)Nc1ccccc1Br	37	nt	nt	-2	nt	nt	nt
O=[N+]([O-])c1ccc(C2=NN(c3ccccc3)C(c3ccco3)C2)cc1 (stereo unspecified)	9	12	nt	8	34*	0	46*
CCOC(=O)Cc1[nH]nc2c1C(c1cccc(F)c1)C(C#N)=C(N)O2 (stereo unspecified)	10	nt	nt	-23	nt	nt	nt
CCN1/C(=C/c2sc(-c3ccccc3C)c[n+]2C)Sc2ccccc21	16	-9	-285	-43	36*	1	38*
CN(C)/N=C/C=C1\CCC/C(=C/c2cccs2)C1=O	16	7	nt	-9	1	0	nt
Cc1sc2ncnc(NCC3COc4ccccc4O3)c2c1C (stereo unspecified)	10	-16	nt	0	32*	-3	33*
CC(=O)CCC(=O)OCC(=O)Nc1ccc(SC(F)F)cc1	6	20	nt	-25	43*	-3	-10
CCN1/C(=C/C=C/c2oc3ccc(-c4ccccc4)cc3[n+]2CC)Oc2ccc(-c3ccccc3)cc21	7	10	i	-69	31*	1	54*
Cc1oc(C)c(C(=O)O)c1C(=O)O	1	-4	nt	-6	-5	0	nt
CC(C)OC(=O)/C(=C\c1cccc2ccccc12)NC(=O)c1ccccc1	10	12	-20	30	37*	1	24
CC[C@H](Cn1ncc2ccccc2c1=O)NC(=O)C1CCCC1	nt	nt	nt	-18	nt	nt	nt
C=CCNC(=S)Nc1ccc(Cl)c(S(=O)(=O)N2CCOCC2)c1	7	-13	nt	-31	70*	1	-11
Cc1ccc(NC(=O)c2sc(=S)n(-c3cc(C)ccc3F)c2N)cc1	6	-8	11	-50	30*	-3	6
CC(C)C1C2CN(Cc3ccccc3)CC=C2C(C#N)=C(N)C1(C#N)C#N (stereo unspecified)	16	nt	nt	-45	nt	nt	nt
O=C(OC(C(=O)Nc1cccc(C(F)(F)F)c1)c1ccccc1)C1CCCCC1 (stereo unspecified)	1	4	13	-11	37*	-1	30*
COc1ccc2[nH]c(=O)c(CN(CCN(C)C)C(=S)NC(C)c3ccccc3)cc2c1 (stereo unspecified)	13	nt	nt	-74	nt	nt	nt
Cc1cccc(/N=C/c2c(O)cc(C)oc2=O)n1	15	2	nt	-2	-18	-1	nt
